# In the supplement of paper PMC3334620:
# Over roughly 33,000 sequences, “E-score (-0.5 to 0.5)” has its median near -0.0014; the highest 2% begin near 0.25. The sample as a whole holds a higher share of the highest values than the screen did.
# Target: T1, Cad1 (UniProt P24813)
# T1 sequence: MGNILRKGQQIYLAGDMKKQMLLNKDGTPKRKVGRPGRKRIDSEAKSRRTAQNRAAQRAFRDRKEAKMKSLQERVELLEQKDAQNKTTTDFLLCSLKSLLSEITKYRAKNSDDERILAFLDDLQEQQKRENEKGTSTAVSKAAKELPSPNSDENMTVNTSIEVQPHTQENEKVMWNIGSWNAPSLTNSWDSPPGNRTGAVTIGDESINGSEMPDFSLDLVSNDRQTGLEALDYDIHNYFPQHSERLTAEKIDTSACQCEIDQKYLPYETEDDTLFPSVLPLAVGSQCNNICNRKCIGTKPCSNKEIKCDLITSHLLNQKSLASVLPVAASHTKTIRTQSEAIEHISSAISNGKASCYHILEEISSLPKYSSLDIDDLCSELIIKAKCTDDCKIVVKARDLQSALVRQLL
# Assay: PBM E-score (8-mer binding enrichment) (E-score (-0.5 to 0.5)); higher = stronger / more preferred TF binding
# Conditions: protein concentration: 100 nM; construct: GST-full length
# Procedure: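 Universal 'all 10-mer' protein binding microarrays (Agilent AMADID 015681) probed with GST-tagged S. cerevisiae TFs (full-length or DBD) made by in vitro transcription/translation (PURExpress), about 100-200 nM. Bound TF was detected with fluorescent anti-GST. Each ungapped 8-mer (which stands for itself and its reverse complement) is scored by the PBM enrichment score (E-score), a modified Wilcoxon-Mann-Whitney statistic from -0.5 to +0.5, computed with the Universal PBM Analysis Suite. Scale: above 0.35 generally sequence-specific binding.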
row,Sequence,PBM E-score
1,GTTAGTCA,0.266
2,GGCCGTTA,0.0668
3,AGGGATCG,-0.207
4,TATACTGA,0.288
5,AACCAAGC,0.03
6,CTAATCAC,0.326
7,AGTATTAA,0.0712
8,ATCGCGAG,0.264
9,ATGATTAG,0.094
10,CCTCAACA,0.0958
11,GCCGCGGA,-0.00234
12,AAATTATA,0.237
13,GTTATTTA,0.153
14,CGGGTGGA,-0.0447
15,GGCATTGA,-0.0489
16,CTTCCTAA,0.0434
17,CGCGCGGC,0.261
18,CGTAAACA,0.256
19,AACGAGCA,-0.0102
20,AGACCACA,-0.0838
21,ATTCCGGA,0.254
22,ATCGTAGC,0.0921
23,TCGCGAGA,0.165
24,CTTAAAGA,-0.0851
25,GCCTGAGA,-0.169

row,Sequence,PBM E-score
1,GCGGCTTA,0.227
2,TTACTAAA,0.374
3,ACAGACCC,-0.211
4,ACCGCCTG,-0.142
5,GCGCCCAA,0.143
6,AACCAGTG,-0.0556
7,ACAATACA,0.0445
8,GGGCCTTA,-0.0621
9,ATTACTCC,0.0689
10,GTGTCAAA,0.163
11,ACTGACAT,-0.0482
12,ATACTAAA,0.231
13,ATCGCGAC,0.195
14,TGTATTAA,-0.00939
15,GCATAGAA,0.0802
16,CTCAGCAA,0.106
17,ATTAGCAA,0.304
18,AGGCTACA,0.00724
19,GAACTTCA,0.066
20,GGCACCTA,-0.156
21,GCTTACTA,0.426
22,AACGTAAC,-0.00693
23,CGACCTAG,0.0727
24,AATAATAG,0.077
25,ACAAAGTG,0.0733

row,Sequence,PBM E-score
1,CGAGGTGC,0.142
2,TAAAATAA,0.164
3,GCTTTGAA,0.108
4,TCGATCGA,0.27
5,AAGCGCTA,0.107
6,ATCAAGCC,-0.0325
7,ACCTCCGC,-0.116
8,CAGTTATA,-0.0494
9,CTCGCCAC,-0.0198
10,ACGGATCA,0.215
11,ATATTTAC,0.228
12,GGATCCGA,-0.00022
13,AGTCGACC,0.107
14,GCCTATAC,-0.214
15,CTCCGGAA,0.00101
16,ATTAGTGG,0.163
17,GAATTCCA,0.117
18,AAATTAGT,0.273
19,CTAATAAA,0.0515
20,ACTGACAA,0.264
21,AAACTAAT,0.36
22,GTATTAAA,0.0777
23,ATTCTCCC,0.115
24,CCGGAACA,0.108
25,CATCAGCA,0.01

row,Sequence,PBM E-score
1,TAGAGGCA,-0.166
2,AATTATGA,0.297
3,AACTTGAT,0.268
4,GTGTTAAC,0.168
5,ATATAGAA,0.00309
6,ACTCGAAA,-0.0505
7,AACCCTCG,-0.0276
8,AAACCCAT,0.261
9,ATAACTAA,0.146
10,GGGTCTAC,-0.0723
11,ATGAGTAC,0.0206
12,ACTAATCA,0.344
13,ATCTGGTG,0.0268
14,ACGCTAGC,-0.0932
15,ATGAAAAA,0.27
16,AATTTTAC,0.282
17,TCCCGCGA,0.0875
18,AAGGGGCT,0.0431
19,TCACAGGA,-0.0436
20,CACAGCCG,0.0914
21,CAAGCACA,-0.0831
22,GGTAACAA,0.261
23,CATACATA,0.161
24,CCTAGACC,-0.179
25,AATAATAA,0.305

row,Sequence,PBM E-score
1,CCGAAGAG,-0.0285
2,AGGAATTG,0.0938
3,AACATAAG,0.261
4,TCCTCAAA,-0.166
5,AACCAGTT,0.27
6,CTAACACC,-0.0338
7,CATTACAG,0.0228
8,GCATCGAC,-0.0789
9,ACCGATGG,-0.143
10,GAAATTAA,0.295
11,CGGGTTTA,-0.0209
12,ATATTAAC,0.224
13,ATTATCAC,0.151
14,GCGCGCAC,0.218
15,AATATCGG,0.183
16,CAACCGAC,0.252
17,AGACGCCT,-0.1
18,AAAATATC,0.198
19,GAGTCCGC,-0.377
20,ATATAATG,0.0839
21,TGCTTACA,0.235
22,TATTTCAA,0.309
23,GTACATAA,0.0232
24,ATGACTAG,-0.129
25,GTTACCAA,0.0957

row,Sequence,PBM E-score
1,CGCGCACG,0.0231
2,TCTTACAA,0.0371
3,ACTTATAA,0.279
4,GATAATGA,0.167
5,GGCAGTCA,-0.00415
6,AGCGAACA,0.195
7,GACCTCCC,-0.247
8,AATTCGCC,0.154
9,GTTGGAAA,-0.0664
10,ATTGCTAA,0.256
11,ATTAGAGC,0.041
12,GTGTGACA,0.0138
13,GCGAACAA,0.275
14,ACCTTCAT,-0.0561
15,CTTACAAC,0.118
16,GCTATTAC,0.098
17,ATTCGTAA,0.26
18,ATATTTGG,0.146
19,CGATCCCA,-0.0615
20,CTAAGATA,-0.0701
21,GAACTATA,0.09
22,GTTCGAAA,0.241
23,AACAGGGC,0.0552
24,ATCTAGGC,-0.102
25,ATATCGCG,0.267

row,Sequence,PBM E-score
1,ACGCTGTC,-0.187
2,GTGCCGAA,-0.0386
3,AACGCCGG,-0.0998
4,CCGCGCGG,0.417
5,CATGCGCG,0.202
6,GTAAGCGA,0.281
7,GGCACACC,-0.298
8,GTCATGAA,0.0483
9,CGAAAATC,0.259
10,CATAAACC,-0.0325
11,CTGCTGAA,0.0549
12,TTAATAAA,0.389
13,ATGTCACG,0.0134
14,GTTATTGA,0.159
15,CCTTACGA,0.00401
16,GCGCTTAC,0.299
17,CTTCCGTC,-0.133
18,CATAGCAC,-0.0299
19,CCGGAAAC,0.125
20,GCTTATAA,0.235
21,GTTCGTAA,0.119
22,TGACCACA,-0.0368
